# Compounds with a hit are over-represented: about 3.7% of the library has one in this group of screens.
# tim23-1 inh: growth inhibitors of tim23-1 mutant yeast. S. cerevisiae tim23-1 growth, BacTiter-Glo luminescence, 24 h. inhibition, % at 20 µM. actives 1.3% (n = 330,000);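 active = growth inhibition of the mutant yeast at or above 50%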;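 note: temperature-sensitive mutant grown at 25 °C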
# TIM10 inh: growth inhibitors of TIM10 yeast strain; S. cerevisiae TIM10 strain growth, BacTiter-Glo luminescence, 24 h; inhibition, % at 10 µM; actives 1.4% (n = 330,000); AID 463195;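 active = inhibition of 40% or more at the single tested concentration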;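 note: wild-type TIM10 isogenic control strain grown at permissive 25 °C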
# tim10-1 inh: growth inhibitors of tim10-1 mutant yeast; S. cerevisiae tim10-1 ts strain growth, BacTiter-Glo, 24 h; inhibition, % at 20 µM; actives 2.2% (n = 330,000); AID 463190;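 active = inhibition of at least 40%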;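 note: mutant grown at 25 °C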
# PfHsp90 set2: reduces growth (ATP signal) of yeast expressing P. falciparum Hsp90; S. cerevisiae expressing PfHsp90, BacTiter-Glo ATP, 48 h; yeast lacking PDR1 and PDR3 efflux regulators; inhibition, % at 9.4 µM; actives 0.32% (n = 310,000);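 active = every replicate shows inhibition above about 80%, whatever the replicate mean, limit read from the data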
# NLRP3 yeast inh: blocks the NALP3 inflammasome reconstituted in yeast. Yeast reconstituted NLRP3/ASC/caspase-1, beta-gal luminescence, 24 h. actives 0.39% (n = 330,000). inhibition, % at 10 µM;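 active = inhibition of 50% or more; inactive = inhibition below 50%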
# tim10-1 confirm: confirmation of tim10-1 mutant yeast growth inhibitors; inhibition, % at 20 µM; AID 463213; shares compounds with tim10-1 inh; S. cerevisiae tim10-1 ts strain growth, BacTiter-Glo, 24 h; actives 56% (n = 7,400);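 active = inhibition of yeast growth at or above a set limit in either of two repeat tests at 20 µM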;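 note: tim10-1 mutant grown at permissive 25 °C to find synthetic lethal compounds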
# tim10 confirm: TIM10 yeast growth inhibition, confirmed; shares compounds with TIM10 inh; S. cerevisiae tim10 strain growth, BacTiter-Glo luminescence, 24 h; inhibition, % at 10 µM; actives 63% (n = 4,600);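 active = inhibition of yeast growth at or above a set limit in either of two replicates at 10 µM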; note: this counterscreen used the strain with wild-type TIM10
# tim23-1 conf: confirmation of tim23-1 mutant yeast growth inhibitors; shares compounds with tim23-1 inh; S. cerevisiae tim23-1 growth, BacTiter-Glo luminescence, 24 h; inhibition, % at 20 µM; actives 83% (n = 4,400); AID 463218;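 active = inhibition above about 39% in either of two replicate wells at 20 µM, limit read from the data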;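 note: temperature-sensitive tim23-1 mutant grown at 25 °C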
# Hits are given with their value; 0 = inactive; - = no result shown.
SMILES,tim23-1 inh,TIM10 inh,tim10-1 inh,PfHsp90 set2,NLRP3 yeast inh,tim10-1 confirm,tim10 confirm,tim23-1 conf
O=S(=O)(c1cccc(Br)c1)N1CCN(c2ccnc3cc(Cl)ccc23)CC1,52,0,50,0,0,30,-,47
Cc1ccc(N2CC(C(=O)Nc3c4c(nn3C(C)(C)C)CS(=O)(=O)C4)CC2=O)cc1C (stereo unspecified),0,0,0,0,0,-,-,-
COc1ccc(CCn2c(N)c(C(=O)NCc3ccco3)c3nc4ccccc4nc32)cc1,0,0,0,0,0,-,-,-
COc1ccc(N2C(=O)CC(N3CCC(O)(c4ccc(Br)cc4)CC3)C2=O)cc1 (stereo unspecified),0,0,0,-,0,-,-,-
O=C(OCn1ncc(Cl)c(Cl)c1=O)c1ccc(F)cc1,75,59,66,-,0,61,54,85
Cc1c(/N=C(\[O-])Nc2ccc(Br)cc2)sn[n+]1C,0,0,0,-,0,-,-,-
CC(C)[C@H](N[C@@H](C)c1ccccc1)c1c(O)ccc2ccccc12,50,0,45,0,0,35,-,40
O=C(/C(=C/c1ccccc1)n1cncn1)c1ccc(Cl)cc1Cl,92,82,80,0,0,82,0,91
O=S(=O)(c1ccc(N2CCN(CCO)CC2)nc1)N1CCCCC1,0,0,0,0,0,-,-,-
CCOC(=O)CS(=O)(=O)c1nc(-c2ccccc2)cc(C(F)(F)F)n1,64,44,0,0,0,-,55,0
C=C(C)C1CC=C(C)/C(=N/NC(=O)CNc2ccc(C)cc2C)C1 (stereo unspecified),-,-,-,0,-,-,-,-
COc1cccc(CNS(=O)(=O)c2cc(CN3C(=O)c4cccnc4C3=O)ccc2OC)c1,0,0,0,0,0,-,-,-
Oc1ccc(/C=N/NC(=S)NC2CC3CCC2C3)cc1 (stereo unspecified),0,58,42,0,0,0,0,-
CCOC(=O)c1ccn(CSc2c(F)c(F)cc(F)c2F)n1,0,0,0,0,0,-,-,-
Cc1cc(C)n(/N=C/c2cc(Cl)cc(Cl)c2O)c(=O)c1,60.9,0,48.1,0,0,0,-,72.5
CCc1nn(-c2ccccc2)c(N)c1C#N,0,0,0,0,0,-,-,-
CCCNC(=O)c1nnsc1S(=O)c1ccc(Cl)cc1 (stereo unspecified),82,83,91,105,0,87,96,91
COc1ccc([N+](=O)[O-])cc1NC(=O)CSCc1ccccc1C,0,0,0,0,0,-,-,-
CCCc1[nH]nc2c1C(c1ccc(OC)cc1OC)C(C#N)=C(N)O2 (stereo unspecified),51,47,44,0,0,36,37,50
COc1ccc(/C(N)=N/OC(=O)c2cccs2)cc1,71,63,43,0,0,60,68,88
CC(=O)COC(=O)c1cc(-c2ccc(C)cc2)nc2ccccc12,0,0,0,0,0,-,-,-
COc1ccccc1C/C(N)=N/OC(=O)c1cccc([N+](=O)[O-])c1C,78,83,46,0,0,33,0,74
O=[N+]([O-])c1cc(-c2ncccn2)c([N+](=O)[O-])s1,51,91,88,0,0,84,99,92
CCN(CC)CCN1C(=O)/C(=C\c2ccc(Cl)c([N+](=O)[O-])c2)SC1=Nc1ccc(OC)cc1,66,41,0,0,0,-,35,57
CCOc1ccc(NCc2nnc(SCc3ccc(Cl)cc3)n2-c2ccccc2)cc1,52,47,46,0,0,42,0,56
SMILES,tim23-1 inh,TIM10 inh,tim10-1 inh,PfHsp90 set2,NLRP3 yeast inh,tim10-1 confirm,tim10 confirm,tim23-1 conf
COc1cccc(Nc2nc(-c3cccc(N4C(=O)c5ccccc5C4=O)c3)cs2)c1,0,0,0,0,0,-,-,-
COc1ccc(OCCCC(=O)Nc2ccc(S(=O)(=O)N3CCOCC3)cc2)cc1,0,0,0,-,0,-,-,-
O=C(c1ccc([N+](=O)[O-])cc1)N(Cc1ccccc1)c1ccccn1,0,0,0,0,0,-,-,-
COc1ccc2c(c1)OC[C@H]1[C@H]2N2C(=O)c3cc(F)ccc3NC(=O)[C@@]2(C)[C@H]1c1ccccc1,0,0,0,0,0,-,-,-
CNC(=S)/N=C/NOCc1c(Cl)cccc1Cl,54,53,63,0,0,55,54,60
Cc1ccc(CC(=O)O/N=C(\N)Cc2ccc([N+](=O)[O-])cc2)cc1,0,60,73,0,0,77,63,-
N#C/C(=C\c1ccc[nH]1)Sc1nc2ccccc2s1,54,0,42,0,0,30,-,48

# Bioassay records (PubChem)
